# Test results as given in PubChem BioAssay (NCATS).
# Values without a mark were called inactive. Records with an inconclusive call do not appear. A call without a number means that no potency is given here. Calls of active or inactive are those of the source. Unless noted, calls follow the shape of the dose curve; as a rule, active = well fitted curve in the direction sought with a large enough effect; inconclusive = small, poorly fitted or top-dose-only effect, or another doubt; inactive = no such curve, though single readings can be large; an effect the other way counts as inactive or inconclusive.
# How the values were obtained:
# [1] = biological target: Guanine nucleotide-binding protein G(i) subunit alpha-1 (Homo sapiens) (UniProt P63096); assay: qHTS Assay for Inhibitors of RGS12 GoLoco Motif Activity (Green Fluorophore) (AID 879);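 also: negative values mean loss of peptide binding seen as reduced polarization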
# How it was run: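 Fluorescence polarization assay: 50 nM Gαi1 with 10 nM FITC-labeled RGS12 GoLoco peptide in 10 mM Tris pH 7.5, 150 mM NaCl, 0.1 mM GDP, 0.05% NP40, 10 min at room temperature with compound.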
# [2] = biological target: Cytochrome P450 2C9 (Homo sapiens) (UniProt P11712); assay: qHTS Assay for Inhibitors and Substrates of Cytochrome P450 2C9 (AID 883); also: nearly all actives have a fitted effect of over 60% in size; also: potency is read from the fitted curve at half-maximal effect
# How it was run: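 Turnover of Luciferin-H (100uM, KM) by 10nM human CYP2C9 was measured over 60 min at 37C with NADPH regeneration; inhibitors and some substrates reduce luminescence. Data normalized to sulphaphenazole 57uM.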
# [3] = biological target: Cytochrome P450 2D6 (Homo sapiens) (UniProt P10635); assay: qHTS Assay for Inhibitors and Substrates of Cytochrome P450 2D6 (AID 891); also: nearly all actives have a fitted effect of over 60% in size; also: potency is read from the fitted curve at half-maximal effect
# How it was run: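 Human CYP2D6 (5 nM) with 30 uM Luciferin-ME EGE (at Km) in 100 mM KPO4, compound preincubated 10 min, then NADPH regeneration system for 60 min at room temperature. Luciferin read by luminescence; normalized to 1.43 uM quinidine.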
# [4] = biological target: Cytochrome P450 2C19 (Homo sapiens) (UniProt P33261); assay: qHTS Assay for Inhibitors and Substrates of Cytochrome P450 2C19 (AID 899); also: nearly all actives have a fitted effect of over 60% in size
# How it was run: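 Reactions contain 5nM enzyme, 10uM Luciferin-H EGE (KM) and 50mM KPO4; compound preincubates 10 min at 37C, NADPH regeneration starts turnover for 60 min. Luminescence after detection reagent gives activity.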
# [5] = Cellular Toxicity (caspase-3) HepG2 (AID 654); also: potency is read from the fitted curve at half-maximal effect;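 as to caspase-3 activation: cells exposed to compound for 16 hours before reading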
# How it was run: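 HepG2 cells (1500/well) in complete medium were treated with compounds for 16 hr at 37 °C. Caspase-3/7 activity was then read as luminescence from peptide-aminoluciferin cleavage. AC50 came from Hill fits, normalized to DMSO and 100 uM tamoxifen.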
# [6] = Cellular Toxicity (caspase-3) Jurkat (AID 655); conditions: Jurkat caspase-3 activation, luminescence; caspase-3 activation: at 92.2 µM (top of the series), DMSO = 0%, tamoxifen = 100%;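 also: cells exposed to compound for 16 h at 37 °C before reading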; also: potency is read from the fitted curve at half-maximal effect
# How it was run: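 Jurkat cells (5000/well) in complete medium exposed 16 h at 37 C; caspase-3/7 activity read by Caspase-Glo luminescence after 20 min at room temperature. Normalized to DMSO and 100 uM tamoxifen; AC50 from Hill fits.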
# [7] = Cellular Toxicity (caspase-3) HUV-EC-C (AID 656)
# How it was run: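 HUV-EC-C cells (1000/well) in complete medium, compound-treated 16 h at 37 °C; caspase-3/7 activity read by Caspase-Glo 3/7 luminescence. Normalized to DMSO (basal) and 100 uM tamoxifen (100%); AC50 from Hill-equation concentration-response fits.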
# [8] = Cellular Toxicity (caspase-3) SHSY5Y (AID 657); also: potency is read from the fitted curve at half-maximal effect
# How it was run: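 SH-SY5Y human neuroblastoma cells, 1500/well, exposed to compound for 16 hours at 37 °C in complete medium. Caspase-3/7 activity read by Caspase-Glo luminescence after 1 hr at room temperature, normalized to DMSO and 10 uM staurosporine; AC50 from Hill fit.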
# [9] = Cellular Toxicity (caspase-3) BJ (AID 658)
# How it was run: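 Readout: Caspase-Glo 3/7 luminescence increase in BJ cells after 16 hr treatment at 37 °C. Staurosporine and tamoxifen served as positive controls; AC50 values came from Hill modelling of data normalized to DMSO and 10 uM staurosporine.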
# [10] = Cellular Toxicity (caspase-3) MRC-5 (AID 659)
# How it was run: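 Concentration-dependent caspase 3/7 activation is measured in human normal lung fibroblasts (MRC-5) following 16-hour treatment. AC50 values come from standard Hill-equation modeling of luminescence normalized to DMSO and 10 uM staurosporine.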
# [11] = Cellular Toxicity (caspase-3) Mesangial (AID 660);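 also: cells exposed to compound for 16 h before the caspase read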
# How it was run: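 Human renal glomerular mesangial cells (1000/well) were treated with compounds for 16 h at 37 °C in complete medium, then caspase 3/7 activity was read by Caspase-Glo luminescence. Data were normalized to DMSO and 100 uM tamoxifen; AC50 from Hill fits.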
# [12] = Cellular Toxicity (caspase-3) SK-N-SH (AID 661)
# How it was run: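 SK-N-SH human neuroblastoma cells (1500/well) were treated with compounds for 16 hr at 37 °C in complete medium; caspase 3/7 activity was read by Caspase-Glo luminescence. AC50 came from Hill fits of data normalized to DMSO and 10 uM staurosporine.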
# [13] = Cellular Toxicity (caspase-3) H-4-II-E (AID 663); conditions: H-4-II-E rat hepatoma, scaled: DMSO 0%, 100 µM tamoxifen 100%; at 92.2 µM (top of the series);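 also: cells exposed to compound for 16 hr before readout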
# How it was run: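 Apoptosis induction is scored as increased luminescence from caspase 3/7 substrate cleavage in rat hepatoma H-4-II-E cells exposed to compound for 16 hr. Activity is scaled between DMSO and 100 uM tamoxifen.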
# [14] = Cellular Toxicity (caspase-3) Hek293 (AID 664);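 also: cells exposed to compound for 16 h at 37 °C before readout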
# How it was run: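 HEK293 cells were exposed to compounds in complete medium for 16 hr at 37 °C, then caspase-3/7 activity was read by Caspase-Glo 3/7 luminescence after 20 min at room temperature. Data normalized to DMSO and 100 uM tamoxifen; AC50 from Hill fits.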
# [15] = Cellular Toxicity (caspase-3) NIH 3T3 (AID 666);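 also: caspase signal read after 16 h compound exposure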
# How it was run: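 Mouse NIH 3T3 fibroblasts (1000 cells/well) were treated with compound for 16 hr at 37°C in complete medium; caspase-3/7 activity was read by Caspase-Glo luminescence. Normalized to DMSO and 100 uM tamoxifen; AC50 from Hill fits.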
# [16] = Cellular Toxicity (caspase-3) Renal Proximal Tubule (AID 667);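 also: cells exposed to compound for 16 hours at 37 °C before detection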
# How it was run: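 Freshly isolated primary rat kidney proximal tubule cells, 1000/well, treated 16 hr at 37 °C, then Caspase-Glo 3/7 luminescence after 1 hr. Normalized to DMSO and 10 uM staurosporine; AC50 from Hill fit.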
# [17] = qHTS Assay for Identification of Small Molecule Antagonists for NFkB Signaling Pathway (AID 895; active = well fitted inhibition curve with a large enough effect in the signal ratio, with a control signal flat, not every such curve was filed as active; the % refers to the signal ratio; also: potency is read from the fitted curve at half-maximal effect)
# How it was run: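 Beta-lactamase reporter read-out (460 and 530 nm emission ratio, 405 nm excitation, 2 hrs substrate loading RT) after 5 hr stimulation with 10 pM TNF alpha in compound-treated NFkB-bla ME-180 cells in low-serum medium.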
# [18] = Confirmation and Secondary Assay for Modulators of Hemoglobin Beta Chain Splicing at IVS2 654 locus (AID 910);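 also: HeLa cells stably carrying EGFP split by mutant beta-globin IVS2-654 intron; per-well total GFP intensity by laser scanning cytometry after 2-day treatment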
# How it was run: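 Readout: per-well total peak green fluorescence (488 nm ex, 500–520 nm em) from objects 5–250 µm, reflecting correct splicing of an EGFP-654 reporter. Compounds were applied for 2 days at 37 °C to overnight-plated HeLa EGFP-654 cells; controls were DMSO and 500 nM IVS2-654 PNA.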
# [19] = biological target: Cytochrome P450 3A4 (Homo sapiens) (UniProt P08684); assay: qHTS Assay for Inhibitors and Substrates of Cytochrome P450 3A4 (AID 884); also: nearly all actives have a fitted effect of over 50% in size
# How it was run: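 20 nM human CYP3A4 with 25 uM Luciferin-PPXE (at KM) in 200 mM KPO4, preincubated 10 min with compound; NADPH regeneration started a 60 min RT reaction. Luciferin detected by luminescence, normalized to 57 uM ketoconazole as full inhibition.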
# [20] = biological target: Cytochrome P450 3A4 (Homo sapiens) (UniProt P08684); assay: qHTS Assay for Activators of Cytochrome P450 3A4 (AID 885); also: nearly all actives have a fitted effect of over 65% in size
# How it was run: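 Steps: enzyme/substrate mix dispensed; compound added, 10 min RT; NADPH regeneration solution added, 60 min RT; luciferin detection buffer stops reaction; 20 min later luminescence measured.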
# Chain of Guanine nucleotide-binding protein G(i) subunit alpha-1 (Homo sapiens) (P63096 whole entry, looked up): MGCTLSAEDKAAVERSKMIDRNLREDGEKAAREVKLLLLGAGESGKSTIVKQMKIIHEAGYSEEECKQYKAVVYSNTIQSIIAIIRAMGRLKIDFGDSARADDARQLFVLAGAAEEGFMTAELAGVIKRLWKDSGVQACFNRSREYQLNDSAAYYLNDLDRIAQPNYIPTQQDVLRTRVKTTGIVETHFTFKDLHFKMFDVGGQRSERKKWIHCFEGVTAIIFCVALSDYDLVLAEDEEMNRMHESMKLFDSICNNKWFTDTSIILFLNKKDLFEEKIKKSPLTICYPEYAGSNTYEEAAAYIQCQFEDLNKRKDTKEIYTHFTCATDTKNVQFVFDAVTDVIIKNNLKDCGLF
# Chain of Cytochrome P450 2D6 (Homo sapiens) (P10635 whole entry, looked up): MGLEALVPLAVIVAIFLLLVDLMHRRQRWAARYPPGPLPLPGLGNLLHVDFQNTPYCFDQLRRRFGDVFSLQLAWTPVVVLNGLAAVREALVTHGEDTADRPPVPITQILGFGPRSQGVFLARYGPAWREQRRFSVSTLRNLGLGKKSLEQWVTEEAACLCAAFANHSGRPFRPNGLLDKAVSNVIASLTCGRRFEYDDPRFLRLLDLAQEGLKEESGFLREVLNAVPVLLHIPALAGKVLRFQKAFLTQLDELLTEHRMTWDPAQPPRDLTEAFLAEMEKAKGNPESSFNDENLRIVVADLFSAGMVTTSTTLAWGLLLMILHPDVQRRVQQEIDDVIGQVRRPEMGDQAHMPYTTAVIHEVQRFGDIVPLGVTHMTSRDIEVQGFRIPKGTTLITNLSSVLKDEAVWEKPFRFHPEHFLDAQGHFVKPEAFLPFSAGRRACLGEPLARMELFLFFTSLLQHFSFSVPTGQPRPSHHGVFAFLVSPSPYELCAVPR
# Chain of Cytochrome P450 2C19 (Homo sapiens) (P33261 whole entry, looked up): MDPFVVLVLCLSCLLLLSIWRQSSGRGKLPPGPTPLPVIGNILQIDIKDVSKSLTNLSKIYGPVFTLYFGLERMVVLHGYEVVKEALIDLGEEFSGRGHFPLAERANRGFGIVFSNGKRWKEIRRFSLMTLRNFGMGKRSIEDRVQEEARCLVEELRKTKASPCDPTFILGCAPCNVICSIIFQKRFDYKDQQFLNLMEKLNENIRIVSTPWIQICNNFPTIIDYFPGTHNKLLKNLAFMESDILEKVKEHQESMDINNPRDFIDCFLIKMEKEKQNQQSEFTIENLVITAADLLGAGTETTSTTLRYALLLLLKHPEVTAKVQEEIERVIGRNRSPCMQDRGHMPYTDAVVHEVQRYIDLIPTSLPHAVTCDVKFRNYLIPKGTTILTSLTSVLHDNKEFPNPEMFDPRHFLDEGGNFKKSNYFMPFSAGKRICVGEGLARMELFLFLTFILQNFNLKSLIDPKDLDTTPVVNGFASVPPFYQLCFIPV
# Chain of Cytochrome P450 3A4 (Homo sapiens) (P08684 whole entry, looked up): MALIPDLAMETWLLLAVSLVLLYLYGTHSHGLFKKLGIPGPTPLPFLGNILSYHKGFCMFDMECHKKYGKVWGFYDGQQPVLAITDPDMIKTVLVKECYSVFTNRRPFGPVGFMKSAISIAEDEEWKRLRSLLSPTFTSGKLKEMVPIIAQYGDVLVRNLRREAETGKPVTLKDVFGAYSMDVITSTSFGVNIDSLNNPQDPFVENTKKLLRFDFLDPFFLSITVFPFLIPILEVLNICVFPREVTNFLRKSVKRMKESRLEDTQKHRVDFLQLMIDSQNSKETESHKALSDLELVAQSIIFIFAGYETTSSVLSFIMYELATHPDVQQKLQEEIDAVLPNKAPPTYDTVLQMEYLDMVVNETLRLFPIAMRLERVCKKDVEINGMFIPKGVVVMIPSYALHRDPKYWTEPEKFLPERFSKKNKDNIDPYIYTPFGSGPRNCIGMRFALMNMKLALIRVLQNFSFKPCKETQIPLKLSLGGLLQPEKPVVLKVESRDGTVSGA
# Chain of Cytochrome P450 2C9 (Homo sapiens) (P11712 whole entry, looked up): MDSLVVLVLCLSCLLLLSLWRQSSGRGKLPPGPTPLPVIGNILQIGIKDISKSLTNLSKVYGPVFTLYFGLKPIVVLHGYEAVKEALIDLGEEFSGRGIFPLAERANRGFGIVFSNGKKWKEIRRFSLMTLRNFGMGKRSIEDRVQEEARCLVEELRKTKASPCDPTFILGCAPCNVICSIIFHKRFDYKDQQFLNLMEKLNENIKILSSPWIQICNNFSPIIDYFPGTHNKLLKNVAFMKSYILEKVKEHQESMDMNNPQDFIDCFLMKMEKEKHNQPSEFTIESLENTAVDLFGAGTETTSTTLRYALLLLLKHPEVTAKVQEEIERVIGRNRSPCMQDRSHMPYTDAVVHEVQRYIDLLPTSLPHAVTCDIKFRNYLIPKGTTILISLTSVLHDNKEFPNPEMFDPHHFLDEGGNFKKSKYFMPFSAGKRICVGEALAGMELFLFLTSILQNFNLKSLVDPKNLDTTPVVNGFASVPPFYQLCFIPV
structure (smiles),measurement,setting,value
N#CC(C#N)=Cc1ccc(O)c(O)c1,outcome,[1],inactive
same,Potency,[2],7.94 µM (active)
same,Potency,[3],inactive
same,Potency,[4],inactive
c1ccc2c(c1)Nc1ccccc1S2,Potency,[5],inactive
same,caspase-3 activation,[6],0.561%
same,outcome,[7],inactive
same,Potency,[8],inactive
same,outcome,[9],inactive
same,outcome,[10],inactive
same,outcome,[11],inactive
same,outcome,[12],inactive
same,caspase-3 activation,[13],-0.251%
same,outcome,[14],inactive
same,outcome,[15],inactive
same,outcome,[16],inactive
CCOP(=S)(OCC)Oc1cc(C)nc(C(C)C)n1,Potency,[5],inactive
same,caspase-3 activation,[6],1.42%
same,outcome,[7],inactive
same,Potency,[8],inactive
same,outcome,[9],inactive
same,outcome,[10],inactive
same,outcome,[11],inactive
same,outcome,[12],inactive
same,caspase-3 activation,[13],-0.387%
same,outcome,[14],inactive
same,outcome,[15],inactive
same,outcome,[16],inactive
C[C@]12C/C(=C/O)C(=O)C[C@@H]1CC[C@@H]1[C@@H]2CC[C@@]2(C)[C@H]1CC[C@]2(C)O,caspase-3 activation,[6],15%
same,outcome,[7],inactive
same,Potency,[8],inactive
same,outcome,[9],inactive
same,outcome,[10],inactive
same,outcome,[11],inactive
same,outcome,[12],inactive
same,outcome,[15],inactive
CCCN1CCC[C@@H]2Cc3nc(N)ncc3C[C@H]21,outcome,[1],inactive
same,Potency,[17],inactive
O=c1[nH]c2ccccc2n1CCCN1CCC(n2c(=O)[nH]c3cc(Cl)ccc32)CC1,outcome,[1],inactive
same,outcome,[18],inactive
NCC1(CC(=O)O)CCCCC1,outcome,[1],inactive
same,Potency,[2],inactive
same,Potency,[19],inactive
same,Potency,[3],inactive
same,Potency,[4],inactive
COc1ccccc1N1CCNCC1,outcome,[1],inactive
same,Potency,[19],inactive
same,Potency,[4],inactive
same,outcome,[18],inactive
Oc1ccccc1-c1ccccc1,Potency,[5],inactive
same,caspase-3 activation,[6],82.5% (active)
same,outcome,[7],inactive
same,Potency,[8],inactive
same,outcome,[9],inactive
same,outcome,[10],inactive
same,outcome,[11],inactive
same,outcome,[12],inactive
same,caspase-3 activation,[13],-0.124%
same,outcome,[14],inactive
same,outcome,[15],inactive
same,outcome,[16],inactive
same,Potency,[19],inactive
N[C@@H](Cc1ccc(N(CCCl)CCCl)cc1)C(=O)O,Potency,[5],31.6 µM (active)
same,Potency,[6],25.1 µM (active)
same,outcome,[7],inactive
same,Potency,[8],2.51 µM (active)
same,outcome,[9],inactive
same,outcome,[10],inactive
same,caspase-3 activation,[13],116% (active)
same,outcome,[14],inactive
same,outcome,[20],inactive
NN=C(N)N,outcome,[1],inactive
same,outcome,[20],inactive
same,outcome,[18],inactive
Fc1ccc(C(OCCN2CCN(CCCc3ccccc3)CC2)c2ccc(F)cc2)cc1,outcome,[1],inactive
c1ccc(C2CC2)c(OCC2=NCCN2)c1,outcome,[1],inactive
same,Potency,[3],5.01 µM (active)
same,Potency,[4],inactive
NCC(O)c1ccc(O)cc1 (stereo unspecified),Potency,[5],inactive
same,caspase-3 activation,[6],-0.0147%
same,outcome,[7],inactive
same,Potency,[8],inactive
same,outcome,[9],inactive
same,outcome,[10],inactive
same,outcome,[11],inactive
same,outcome,[12],inactive
same,caspase-3 activation,[13],-0.161%
same,outcome,[14],inactive
same,outcome,[15],inactive
same,outcome,[16],inactive
same,Potency,[19],inactive
same,outcome,[18],inactive
Cc1cccc(C)c1NC1=NCCCS1,outcome,[1],inactive
Cc1ncc(CNC(=O)N(CCCl)N=O)c(N)n1,outcome,[1],inactive
CN1C[C@H](CNC(=O)OCc2ccccc2)C[C@@H]2c3cccc4c3c(cn4C)C[C@H]21,Potency,[17],inactive
O=c1c(O)c(-c2ccc(O)c(O)c2)oc2cc(O)cc(O)c12,Potency,[17],5.62 µM (active)
